The panel holds about 83,000 compounds, 20% with a hit somewhere; the sample as a whole holds those more often.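 Plates (96-well) were seeded with cells, treated with compound at one concentration, and incubated for 48 hours before percent growth was determined.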 Unmarked numbers belong to inactive results. The source made the active and inactive calls. The calls were made as follows: active = growth percent below 10; inactive = the rest.

Experiment in all cases: NCI-60 one-dose screen, 48 h (100 = growth as untreated, 0 = no growth, -100 = all killed)
Settings in all cases: 10 µM unless noted

The test system of assay [1] is SK-MEL-2 melanoma.
The subject of assay [2] is EKVX NSCLC.
In assay [3] the test system is SN12C renal.
For assay [4], the system named is UO-31 renal.
The subject of assay [5] is TK-10 renal.
The test system of assay [6] is ACHN renal.
Assay [7] has as its system CCRF-CEM leukemia.
For assay [8], the system named is MOLT-4 leukemia.
In assay [9] the test system is A498 renal.
Assay [10] has as its system CAKI-1 renal.

Regarding `COc1ccc(C2CC(c3ccc(OC)cc3OC)=NN2c2ccc(S(N)(=O)=O)cc2)cc1` (stereo not given), the growth is 94.6% in assay [1]; 87.5% in [2]; 90.8% in assay [3]; 86.8% in assay [4]; 105% in assay [5]; 107% in assay [6]. For the same compound, the results for the growth in assay [7] and in assay [8] were 75.5% and 61.8%, respectively.
On to `CCN1CCN(CC(=O)N2c3cccc4cccc(c34)N(C(=O)CN3CCN(CC)CC3)C2c2cn(-c3ccccc3)nc2-c2cccc([N+](=O)[O-])c2)CC1`, for which the growth was -9.31% (active) in assay [1]; 36.5% in assay [2]; -53% (active) in assay [3]; -26.1% (active) in assay [4]; -41.4% (active) in assay [5]; -43.6% (active) in [6]. Also, the growth was 74.7% in assay [9], -33.6% (active) in [7] and -33.7% (active) in [8].
As for `Clc1ccccc1-c1nc2ccccc2[nH]1`, the growth in [1] is 116%; in assay [2] it was 90.3%; in assay [3], 116%; in assay [4] it was 95.1%; in assay [5], 121%; in [10], 77.5%. The growth in assay [9] is 110%; in assay [7], 91%; in assay [8], 110%.
For `CN(C)CCN1C(=O)c2ccc3c4c(ccc(c24)C1=O)C(=O)N(CCN=C=S)C3=O`, the growth in [1] was -75% (active); in assay [2] it was -95.2% (active); in assay [3], -89.5% (active); in [4], -95.4% (active); in [5], -95.3% (active); in assay [10] it was -80% (active). For the same compound, the growth is -97.8% (active) in assay [9], -50.6% (active) in assay [7] and -52.2% (active) in assay [8].
As for `CCCCCCCCC(C)OC(=O)c1nn(C(C)=O)c2ccccc12` (stereo not given), the growth in [1] is 97.7%; in [2], 92.2%; in assay [3], 102%; in assay [4] it was 83.1%; in [5] it was 93.2%; in assay [6], 107%. Besides, the growth in [9] is 109%; in assay [7] it was 100%; in assay [8], 109%.
Turning to `NC(N)=Nc1nc2ccccc2o1`, the growth is 133% in [1]; 109% in assay [2]; 110% in [3]; 99.9% in assay [4]; 129% in assay [5]; 96.6% in [6]. For the same compound, the growth in [9] was 89.5%; in assay [7], 80.1%; in [8], 95.4%.
Consider `COc1cc(C2C3=C(COC3=O)Nc3cc4c(cc32)CCC4)cc2c1OCO2` (stereo not given), for which the growth in [1] is 54.4%; in assay [2], 45.4%; in assay [3] it was 30.9%; in assay [4] it was 53.5%; in assay [5], 67.4%; in assay [10], 37.2%. Further, the growth in assay [9] was 25.6%; in assay [7], 10.3%; in assay [8], 19.6%.
As to `OB(O)c1cccc(-c2nc3ccc4[nH]ncc4c3c3c2CCCC3)c1F`, the growth in [1] was 57.1%; in assay [2] it was 50.2%; in assay [3], 47.7%; in assay [4], 27%; in assay [5], 18.3%; in assay [6], 32.2%. Also, the growth in [9] is 12.7%; in assay [7], 29.7%; in assay [8], 52%.
On to `COc1ccc(C2=CC(c3cc(OC)c(OC)c(OC)c3)NC(=O)N2)cc1OC` (stereo not given), for which the growth was 20.7% in assay [1]; 35.5% in [2]; 23.7% in assay [3]; 22.8% in assay [4]; 12.8% in assay [5]; 5.82% (active) in assay [10]. Further, the values for the growth in [9], in [7] and in [8] were 19.3%, 6.59% (active) and 17.9%, respectively.
In the case of `COc1cccc(/C=C2\Oc3cc(OCCCN4CCCC4)ccc3C2=O)c1OC`, the growth in [1] was 105%; in assay [2], 93%; in assay [3] it was 95.2%; in assay [4], 79.3%; in assay [5], 104%; in [6], 102%. The values for the growth in assay [7] and in [8] were 85.1% and 91.5%, respectively.
Consider `COc1ccc(N=Cc2c(O)ccc3c2oc2cc(Cl)c(O)c(Cl)c23)cc1`, for which the growth in assay [1] is -1.58% (active); in [2] it was 108%; in [3], 102%; in [4] it was 103%; in [5], 120%; in assay [6], 96.2%. For the same compound, the growth was 77.9% in assay [7] and 89.1% in assay [8].
In the case of `COc1cc([N+](=O)[O-])c2ncccc2c1O`, the growth in assay [1] is 4.77% (active); in assay [2], 105%; in assay [3] it was 33.7%; in [5], 89.2%; in [6], 88.8%; in [10], 82.9%. The growth was 61.3% in [7] and 119% in [8].
On to `Nc1ncnc2c1c(-c1ccc(Oc3ccccc3)cc1)nn2C[C@@H]1SSC[C@@H]1O`, for which the growth in assay [1] is -57.5% (active); in [2], 25.2%; in assay [3] it was 37.1%; in [4], 13.7%; in assay [6] it was 23.6%; in assay [9], 43.8%. In addition, the growth was -15% (active) in assay [7] and -38.1% (active) in assay [8].
Regarding `CCN1CCN(c2nc(NNC(=O)c3ccccc3)nc(N3CCN(C(c4ccccc4)c4ccccc4)CC3)n2)CC1`, the growth in [1] was 78.4%; in [2], 66.6%; in assay [3], 70.8%; in assay [5], 95.1%; in [6] it was 81.1%; in assay [10] it was 42.7%. Further, the growth is 39.4% in [7] and 8.93% (active) in assay [8].
